Assay results from the supplement of paper PMC10849652.
The full data set covers some 8,800 targets. This sample favours those with a hit. About 0.5% of all pairs of compound and target were hits. Values without a mark were called inactive.

The targets below were run with CC1=C(C2=C(C=C1)C(=O)C3=CC=CC=C3N2CCCN)C (assay: log2 fold change, soluble protein after heating vs DMSO (PISA); higher = thermal stabilisation; K562 lysate, 10 uM; active = over 0.2 and 3.5 SD of the protein, either way, in both replicates (recomputed)).
Summary of the method: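 K562 pellets were dounce-homogenised in PBS pH 7.4 containing 1 mM MgCl2, and the crude extract, at 1 mg/mL protein, was exposed to 10 μM compound for 30 min. Aliquots were heated for 3 min across 48°C-58°C, pooled, brought to 0.5% NP-40 at 4°C and spun at 21,000xg for 90 min, with the supernatant taken as soluble protein. TMTpro 16plex LC-MS/MS with equalised channel sums quantified that protein. Values are log-two fold changes in thermal stability relative to solvent controls, taken from duplicates.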

UniProt Q66K74, sequence (Q66K74 whole entry, looked up): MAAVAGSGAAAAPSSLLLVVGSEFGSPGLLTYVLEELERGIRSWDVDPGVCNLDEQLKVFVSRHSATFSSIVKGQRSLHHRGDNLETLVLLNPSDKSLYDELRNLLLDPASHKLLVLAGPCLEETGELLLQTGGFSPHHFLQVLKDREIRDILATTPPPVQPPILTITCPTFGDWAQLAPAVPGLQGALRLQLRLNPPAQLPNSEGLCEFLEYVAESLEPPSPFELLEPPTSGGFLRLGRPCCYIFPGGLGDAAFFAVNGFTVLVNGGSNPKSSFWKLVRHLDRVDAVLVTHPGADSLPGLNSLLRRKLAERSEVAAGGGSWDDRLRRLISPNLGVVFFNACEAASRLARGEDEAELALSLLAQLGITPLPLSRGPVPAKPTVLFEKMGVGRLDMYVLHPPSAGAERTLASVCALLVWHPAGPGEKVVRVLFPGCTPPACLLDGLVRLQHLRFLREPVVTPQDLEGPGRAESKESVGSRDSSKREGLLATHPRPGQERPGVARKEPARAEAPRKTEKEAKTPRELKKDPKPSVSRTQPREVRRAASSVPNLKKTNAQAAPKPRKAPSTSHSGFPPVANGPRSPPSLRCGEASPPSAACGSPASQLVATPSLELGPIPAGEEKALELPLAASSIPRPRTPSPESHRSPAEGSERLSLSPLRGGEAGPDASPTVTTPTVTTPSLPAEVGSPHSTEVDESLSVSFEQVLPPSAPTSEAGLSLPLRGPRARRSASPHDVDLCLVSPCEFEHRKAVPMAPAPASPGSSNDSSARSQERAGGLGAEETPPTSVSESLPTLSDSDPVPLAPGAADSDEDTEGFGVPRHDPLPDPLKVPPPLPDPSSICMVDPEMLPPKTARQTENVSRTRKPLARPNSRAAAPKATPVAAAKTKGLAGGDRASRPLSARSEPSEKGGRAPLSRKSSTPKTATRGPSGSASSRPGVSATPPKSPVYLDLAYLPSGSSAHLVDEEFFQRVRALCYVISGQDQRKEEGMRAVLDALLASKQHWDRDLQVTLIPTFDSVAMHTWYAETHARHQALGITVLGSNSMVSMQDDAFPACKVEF
UniProt Q9NZB8, sequence (Q9NZB8 whole entry, looked up): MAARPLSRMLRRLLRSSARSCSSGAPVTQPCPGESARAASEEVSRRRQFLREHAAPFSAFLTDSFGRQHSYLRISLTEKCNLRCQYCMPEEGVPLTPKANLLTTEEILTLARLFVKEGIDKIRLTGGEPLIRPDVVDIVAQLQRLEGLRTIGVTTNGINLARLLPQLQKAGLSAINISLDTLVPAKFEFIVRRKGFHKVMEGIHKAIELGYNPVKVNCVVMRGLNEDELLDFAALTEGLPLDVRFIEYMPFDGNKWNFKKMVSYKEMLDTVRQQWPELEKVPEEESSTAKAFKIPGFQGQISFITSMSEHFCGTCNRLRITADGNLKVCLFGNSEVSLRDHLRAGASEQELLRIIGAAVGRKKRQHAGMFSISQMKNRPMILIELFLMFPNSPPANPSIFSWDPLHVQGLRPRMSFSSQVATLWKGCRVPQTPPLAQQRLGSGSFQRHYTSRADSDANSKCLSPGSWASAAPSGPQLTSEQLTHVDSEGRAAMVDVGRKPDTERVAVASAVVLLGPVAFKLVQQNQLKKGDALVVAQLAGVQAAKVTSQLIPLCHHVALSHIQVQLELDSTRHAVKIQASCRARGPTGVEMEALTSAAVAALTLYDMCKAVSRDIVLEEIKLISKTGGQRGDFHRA
UniProt Q9BTE3, sequence (Q9BTE3 whole entry, looked up): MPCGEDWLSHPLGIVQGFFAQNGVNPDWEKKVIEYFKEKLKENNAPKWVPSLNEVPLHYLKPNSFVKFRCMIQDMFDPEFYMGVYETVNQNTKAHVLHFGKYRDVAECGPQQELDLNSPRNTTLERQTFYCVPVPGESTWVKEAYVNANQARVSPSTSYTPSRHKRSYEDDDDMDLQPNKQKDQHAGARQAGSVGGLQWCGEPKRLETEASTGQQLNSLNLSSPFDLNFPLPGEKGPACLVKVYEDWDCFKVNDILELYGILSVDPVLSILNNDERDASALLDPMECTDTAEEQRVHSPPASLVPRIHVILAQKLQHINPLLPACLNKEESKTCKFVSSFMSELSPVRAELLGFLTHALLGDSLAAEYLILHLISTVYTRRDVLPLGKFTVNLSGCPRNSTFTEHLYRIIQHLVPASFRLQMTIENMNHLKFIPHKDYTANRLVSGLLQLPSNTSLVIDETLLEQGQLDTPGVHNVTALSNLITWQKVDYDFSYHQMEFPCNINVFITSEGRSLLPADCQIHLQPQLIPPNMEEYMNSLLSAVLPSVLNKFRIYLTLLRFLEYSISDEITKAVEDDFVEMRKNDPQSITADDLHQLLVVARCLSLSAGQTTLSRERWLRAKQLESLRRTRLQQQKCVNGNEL
UniProt P49917, sequence (P49917 whole entry, looked up): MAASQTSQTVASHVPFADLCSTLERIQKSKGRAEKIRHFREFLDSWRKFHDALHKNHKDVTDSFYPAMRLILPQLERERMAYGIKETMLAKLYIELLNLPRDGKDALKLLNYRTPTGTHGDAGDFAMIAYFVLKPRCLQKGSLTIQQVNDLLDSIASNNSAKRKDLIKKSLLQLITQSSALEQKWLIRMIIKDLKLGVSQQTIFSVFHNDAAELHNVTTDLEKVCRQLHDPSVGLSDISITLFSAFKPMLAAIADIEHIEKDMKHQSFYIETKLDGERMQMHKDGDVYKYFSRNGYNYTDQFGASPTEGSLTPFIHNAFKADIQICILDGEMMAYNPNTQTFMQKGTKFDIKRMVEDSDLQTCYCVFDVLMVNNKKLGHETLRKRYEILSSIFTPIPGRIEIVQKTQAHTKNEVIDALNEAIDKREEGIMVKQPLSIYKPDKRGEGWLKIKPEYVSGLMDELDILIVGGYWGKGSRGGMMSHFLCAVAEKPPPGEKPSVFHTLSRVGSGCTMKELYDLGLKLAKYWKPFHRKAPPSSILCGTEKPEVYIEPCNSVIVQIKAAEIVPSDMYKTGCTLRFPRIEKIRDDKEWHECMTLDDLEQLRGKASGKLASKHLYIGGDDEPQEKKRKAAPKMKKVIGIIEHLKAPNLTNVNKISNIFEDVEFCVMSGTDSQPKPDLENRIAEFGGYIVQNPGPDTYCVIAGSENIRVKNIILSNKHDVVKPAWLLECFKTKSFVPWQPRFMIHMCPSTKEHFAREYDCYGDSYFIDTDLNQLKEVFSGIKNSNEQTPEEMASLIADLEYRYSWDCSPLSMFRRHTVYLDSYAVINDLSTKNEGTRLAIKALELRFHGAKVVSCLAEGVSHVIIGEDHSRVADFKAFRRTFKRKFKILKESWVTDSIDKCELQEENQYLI
UniProt Q14149, sequence (Q14149 whole entry, looked up): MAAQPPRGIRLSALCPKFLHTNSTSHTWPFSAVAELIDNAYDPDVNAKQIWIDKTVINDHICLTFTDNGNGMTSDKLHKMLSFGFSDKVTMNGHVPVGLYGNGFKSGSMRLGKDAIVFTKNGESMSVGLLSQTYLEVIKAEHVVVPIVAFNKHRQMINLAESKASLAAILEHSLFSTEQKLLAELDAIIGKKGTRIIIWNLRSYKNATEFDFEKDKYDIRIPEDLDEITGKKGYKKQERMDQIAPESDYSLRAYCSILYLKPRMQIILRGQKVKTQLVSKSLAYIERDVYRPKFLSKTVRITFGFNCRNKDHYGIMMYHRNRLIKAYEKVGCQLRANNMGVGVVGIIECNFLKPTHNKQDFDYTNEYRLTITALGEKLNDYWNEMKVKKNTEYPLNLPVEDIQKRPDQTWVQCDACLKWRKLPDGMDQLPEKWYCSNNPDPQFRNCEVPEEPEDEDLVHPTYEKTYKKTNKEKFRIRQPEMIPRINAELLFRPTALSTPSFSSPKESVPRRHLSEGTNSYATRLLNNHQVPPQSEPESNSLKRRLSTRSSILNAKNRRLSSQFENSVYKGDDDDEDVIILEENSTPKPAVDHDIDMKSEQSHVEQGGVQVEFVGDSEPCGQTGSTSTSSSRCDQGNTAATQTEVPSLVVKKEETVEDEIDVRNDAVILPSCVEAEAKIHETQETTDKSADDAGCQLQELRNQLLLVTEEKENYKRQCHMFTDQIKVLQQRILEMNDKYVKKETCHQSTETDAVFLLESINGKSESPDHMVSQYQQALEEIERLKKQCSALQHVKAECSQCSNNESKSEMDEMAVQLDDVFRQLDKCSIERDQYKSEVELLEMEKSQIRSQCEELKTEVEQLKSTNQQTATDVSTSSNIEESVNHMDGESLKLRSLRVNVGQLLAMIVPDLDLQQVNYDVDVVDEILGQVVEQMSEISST
UniProt Q99797, sequence (Q99797 whole entry, looked up): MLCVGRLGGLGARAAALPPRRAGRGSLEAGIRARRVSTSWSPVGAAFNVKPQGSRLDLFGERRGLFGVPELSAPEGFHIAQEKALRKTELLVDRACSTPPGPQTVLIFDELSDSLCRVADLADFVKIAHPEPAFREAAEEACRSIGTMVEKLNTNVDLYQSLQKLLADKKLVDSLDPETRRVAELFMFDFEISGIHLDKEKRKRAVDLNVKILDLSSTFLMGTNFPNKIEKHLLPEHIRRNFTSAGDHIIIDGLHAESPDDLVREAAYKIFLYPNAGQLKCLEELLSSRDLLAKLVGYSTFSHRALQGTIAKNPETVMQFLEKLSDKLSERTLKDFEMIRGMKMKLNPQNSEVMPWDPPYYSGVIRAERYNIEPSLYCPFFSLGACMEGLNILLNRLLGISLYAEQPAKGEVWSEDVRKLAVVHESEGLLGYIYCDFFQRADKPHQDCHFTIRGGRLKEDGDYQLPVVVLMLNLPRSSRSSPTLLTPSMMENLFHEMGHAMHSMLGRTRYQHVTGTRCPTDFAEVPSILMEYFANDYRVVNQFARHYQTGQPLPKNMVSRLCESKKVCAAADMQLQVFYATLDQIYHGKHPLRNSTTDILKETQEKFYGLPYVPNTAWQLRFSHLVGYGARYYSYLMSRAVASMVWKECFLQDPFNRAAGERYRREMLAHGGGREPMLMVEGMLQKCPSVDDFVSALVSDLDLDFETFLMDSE

| Target | log2 fold change |
| --- | --- |
| MARK2 (UniProt E9PC69) | -0.063 |
| MICU1 isoform 3 (UniProt Q9BPX6) | 0.013 |
| MED12 isoform 2 (UniProt Q93074) | 0.003 |
| LYAR (UniProt Q9NX58) | -0.012 |
| MLH1 (UniProt P40692) | -0.055 |
| MIPEP (UniProt Q99797) | -0.003 |
| MAD2L1BP isoform 3 (UniProt Q15013) | -0.054 |
| LIG4 (UniProt P49917) | -0.021 |
| MCUB (UniProt Q9NWR8) | -0.219 |
| MOCS1 isoform 8 (UniProt Q9NZB8) | -0.003 |
| MAP3K4 (UniProt Q9Y6R4) | -0.012 |
| MAPKAPK2 (UniProt P49137) | 0.002 |
| MAPK9 (UniProt P45984) | -0.086 |
| MCMBP isoform 2 (UniProt Q9BTE3) | -0.05 |
| MRPL15 (UniProt Q9P015) | -0.133 |
| MRPL10 isoform 2 (UniProt Q7Z7H8) | -0.005 |
| MORC3 (UniProt Q14149) | -0.032 |
| LRRC40 (UniProt Q9H9A6) | 0.002 |
| LARP4B (UniProt Q92615) | 0.03 |
| MAP1S (UniProt Q66K74) | -0.021 |
| LTN1 isoform 3 (UniProt O94822) | -0.009 |
| MCCC1 (UniProt Q96RQ3) | 0.026 |
